“And” between values parts separate entries of the source, which are not always exact repeats. Equal entries are not always repeated. Out of some 5,500 compounds screened, about 2,000 (36%) were called active. Inconclusive results (about 18%) are left out. Cut-off read from the data, not from the text of the source: active = normalized growth mostly below about 0.91 (no sharp cut-off); inconclusive = no clear call, values can overlap the other calls; inactive = mostly above about 0.92. The list shows a part of the results.
Assay: chemical genetic growth profiling, strain panel (AID 1159580);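 note: tested at 20 µM; growth read once vehicle control cultures reached saturation at 30 °C; 1 = growth at the plate median or of vehicle wells; lower values mean less growth of the strain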
Details: growth OD

Measured: normalized growth

COc1ccc2c(c1OC)OC[C@@H](c1ccc(OC)c(OC)c1OC)C2
inactive: S. cerevisiae deletion strains, locus YAL013W, strain DEP1, hits give low values 1.01 | S. cerevisiae deletion strains, locus YBR021W, strain FUR4, hits give low values 0.972 | S. cerevisiae deletion strains, locus YBR229C, strain ROT2, hits give low values 1 | S. cerevisiae deletion strains, locus YCL029C, strain bik1, hits give low values 1.01 | S. cerevisiae deletion strains, locus YDL035C, strain GPR1, hits give low values 1.01 | S. cerevisiae deletion strains, locus YDL074C, strain BRE1, hits give low values 0.999 | S. cerevisiae deletion strains, locus YDL101C, strain DUN1, hits give low values 1.01 | S. cerevisiae deletion strains, locus YDL134C, strain PPH21, hits give low values 0.999 | S. cerevisiae deletion strains, locus YDL185W, strain tfp1, hits give low values 1.02 | S. cerevisiae deletion strains, locus YDL192W, strain arf1, hits give low values 1.01 | S. cerevisiae deletion strains, locus YDR101C, strain arx1, hits give low values 1 | S. cerevisiae deletion strains, locus YDR162C, strain NBP2, hits give low values 1 | S. cerevisiae deletion strains, locus YDR318W, strain mcm21, hits give low values 1.03 | S. cerevisiae deletion strains, locus YDR388W, hits give low values 1.01 | S. cerevisiae deletion strains, locus YDR502C, strain sam2, hits give low values 0.996 | S. cerevisiae deletion strains, locus YEL061C, strain CIN8, hits give low values 1.01 | S. cerevisiae deletion strains, locus YER110C, hits give low values 1 | S. cerevisiae deletion strains, locus YER155C, strain BEM2, hits give low values 1.01 | S. cerevisiae deletion strains, locus YER167W, strain BCK2, hits give low values 1.03 | S. cerevisiae deletion strains, locus YGL078C, strain dbp3, hits give low values 1 | S. cerevisiae deletion strains, locus YGL086W, strain mad1, hits give low values 0.994 | S. cerevisiae deletion strains, locus YGL248W, strain PDE1, hits give low values 1.01 | S. cerevisiae deletion strains, locus YGR078C, strain PAC10, hits give low values 0.998 | S. cerevisiae deletion strains, locus YGR135W, strain pre9, hits give low values 0.999 | S. cerevisiae deletion strains, locus YGR252W, strain gcn5, hits give low values 0.976 | S. cerevisiae deletion strains, locus YHR030C, strain SLT2, hits give low values 1.02 and 1.03 | S. cerevisiae deletion strains, locus YHR079C, strain IRE1 (second series), hits give low values 1.01 | S. cerevisiae deletion strains, locus YHR079C, strain IRE1, hits give low values 1.02 | S. cerevisiae deletion strains, locus YHR094C, strain hxt1, hits give low values 1.01 | S. cerevisiae deletion strains, locus YHR129C, strain ARP1, hits give low values 1.02 | S. cerevisiae deletion strains, locus YHR200W, strain rpn10, hits give low values 1.01 | S. cerevisiae deletion strains, locus YIL066C, strain RNR3, hits give low values 1.01 | S. cerevisiae deletion strains, locus YIL073C, strain SPO22, hits give low values 1.03 | S. cerevisiae deletion strains, locus YIL125W, strain kgd1, hits give low values 1 | S. cerevisiae deletion strains, locus YIR030C, strain dcg1, hits give low values 1.01 | S. cerevisiae deletion strains, locus YJL095W, strain BCK1, hits give low values 0.998 and 1.04 | S. cerevisiae deletion strains, locus YJL134W, strain LCB3, hits give low values 1.01 | S. cerevisiae deletion strains, locus YJL168C, strain set2, hits give low values 1.01 | S. cerevisiae deletion strains, locus YJL187C, strain SWE1 (second series), hits give low values 1 | S. cerevisiae deletion strains, locus YJR043C, strain POL32, hits give low values 1.02 | S. cerevisiae deletion strains, locus YJR066W, strain TOR1, hits give low values 0.983 | S. cerevisiae deletion strains, locus YKL009W, strain mrt4, hits give low values 1.01 | S. cerevisiae deletion strains, locus YKL068W, hits give low values 1 | S. cerevisiae deletion strains, locus YKL085W, strain MDH1 (second series), hits give low values 0.993 | S. cerevisiae deletion strains, locus YKL085W, strain MDH1, hits give low values 0.993 | S. cerevisiae deletion strains, locus YKL190W, strain CNB1, hits give low values 1.01 | S. cerevisiae deletion strains, locus YKR001C, strain vps1, hits give low values 1 | S. cerevisiae deletion strains, locus YLR039C, strain RIC1, hits give low values 1.13 | S. cerevisiae deletion strains, locus YLR058C, strain SHM2, hits give low values 1 | S. cerevisiae deletion strains, locus YLR102C, strain apc9, hits give low values 1.02 | S. cerevisiae deletion strains, locus YLR113W, strain HOG1, hits give low values 0.939 | S. cerevisiae deletion strains, locus YLR262C, strain YPT6, hits give low values 1.14 | S. cerevisiae deletion strains, locus YLR268W, strain sec22, hits give low values 0.996 | S. cerevisiae deletion strains, locus YLR330W, strain CHS5, hits give low values 1.01 | S. cerevisiae deletion strains, locus YLR342W, strain FKS1 (second series), hits give low values 1.04 | S. cerevisiae deletion strains, locus YLR371W, strain rom2, hits give low values 1.01 | S. cerevisiae deletion strains, locus YLR418C, strain cdc73, hits give low values 0.988 | S. cerevisiae deletion strains, locus YML016C, strain PPZ1, hits give low values 1.02 | S. cerevisiae deletion strains, locus YML032C, strain rad52, hits give low values 1.02 | S. cerevisiae deletion strains, locus YML124C, strain tub3, hits give low values 1 | S. cerevisiae deletion strains, locus YMR078C, strain ctf18, hits give low values 1 | S. cerevisiae deletion strains, locus YMR223W, strain ubp8, hits give low values 0.999 | S. cerevisiae deletion strains, locus YMR263W, strain SAP30, hits give low values 0.996 | S. cerevisiae deletion strains, locus YMR307W, strain GAS1, hits give low values 0.927 | S. cerevisiae deletion strains, locus YNL067W, strain RPL9B, hits give low values 1.01 | S. cerevisiae deletion strains, locus YNL183C, strain NPR1, hits give low values 0.97 | S. cerevisiae deletion strains, locus YNL233W, strain BNI4, hits give low values 0.997 | S. cerevisiae deletion strains, locus YNL250W, strain rad50, hits give low values 0.998 | S. cerevisiae deletion strains, locus YNL271C, strain bni1, hits give low values 0.999 | S. cerevisiae deletion strains, locus YNL298W, strain CLA4, hits give low values 0.998 | S. cerevisiae deletion strains, locus YNL307C, strain MCK1, hits give low values 1.04 | S. cerevisiae deletion strains, locus YNL322C, strain KRE1, hits give low values 1.01 | S. cerevisiae deletion strains, locus YNR052C, strain pop2, hits give low values 1.02 | S. cerevisiae deletion strains, locus YOL012C, strain htz1 1.06 | S. cerevisiae deletion strains, locus YOL147C, strain pex11, hits give low values 1 | S. cerevisiae deletion strains, locus YOR061W, strain CKA2, hits give low values 1.01 | S. cerevisiae deletion strains, locus YOR069W, strain VPS5, hits give low values 1.01 | S. cerevisiae deletion strains, locus YOR136W, strain idh2, hits give low values 1.01 | S. cerevisiae deletion strains, locus YOR144C, strain elg1, hits give low values 1 | S. cerevisiae deletion strains, locus YOR184W, strain ser1, hits give low values 0.976 | S. cerevisiae deletion strains, locus YOR231W, strain MKK1, hits give low values 1.06 | S. cerevisiae deletion strains, locus YOR316C, strain cot1, hits give low values 1.01 | S. cerevisiae deletion strains, locus YPL241C, strain CIN2, hits give low values 1.01 | S. cerevisiae deletion strains, locus YPL256C, strain CLN2, hits give low values 1.06 | S. cerevisiae deletion strains, locus YPR119W, strain clb2, hits give low values 1 | S. cerevisiae deletion strains, locus YPR141C, strain kar3, hits give low values 1.02 | S. cerevisiae deletion strains, locus YPR163C, strain tif3, hits give low values 1.01 | S. cerevisiae deletion strains, locus YPR167C, strain met16, hits give low values 1.01 | S. cerevisiae deletion strains, strain wtn01, hits give low values 1.02 | S. cerevisiae strains, strain wild type, hits give low values 1.01
